# Measurements published in paper PMC11062922 (Nature Chemical Biology, 2023).
# Where two headings read alike, the source gives them in different places.
# Columns and labels:
# Parameters in all cases: species or system human, MV4-11 + K-562 + COLO205 + SK-N-BE2 + OVCAR-8
# DAPK3 = conditions: read-out: apparent Kd; compound concentrations: 100 nM and 1000 nM (sheet 'Samples'), CATDS: 6.6145961365307402E-3; n = 1
# AMPK-alpha1 = conditions: compound concentrations: 100 nM and 1000 nM (sheet 'Samples')
# NEK9 = conditions: compound concentrations: 100 nM and 1000 nM (sheet 'Samples')
# SRC = conditions: compound concentrations: 100 nM and 1000 nM (sheet 'Samples')
# DCK = conditions: read-out: apparent Kd, compound concentrations: 100 nM and 1000 nM (sheet 'Samples'), n = 1
# LIMK2 = conditions: read-out: apparent Kd, n = 1
# MAP3K12 = conditions: read-out: apparent Kd, compound concentrations: 100 nM and 1000 nM (sheet 'Samples'), n = 1
# PRKACG [1] = conditions: compound concentrations:0.3nM, 1nM, 3nM, 10nM, 30nM, 100nM, 300nM, 1000nM,R2:0.71933853436235096,slope:7.8735043887932097,EC50 Standard Error, by the legend:Standard error of the EC50 estimation as provided by the drc package.
# NNT = conditions: read-out: apparent Kd, compound concentrations: 100 nM and 1000 nM (sheet 'Samples'), n = 1
# IARS = conditions: read-out: apparent Kd, compound concentrations: 100 nM and 1000 nM (sheet 'Samples'), n = 1
# NME2;NME2P1 = conditions: read-out: apparent Kd, n = 1
# PRKACG [2] = conditions: read-out: apparent Kd, compound concentrations: 100 nM and 1000 nM (sheet 'Samples'), n = 1
# EIF2AK1 = conditions: read-out: apparent Kd, n = 1
# MTHFD1 = conditions: read-out: apparent Kd, compound concentrations: 100 nM and 1000 nM (sheet 'Samples'), n = 1
# GALK1 = conditions: read-out: apparent Kd, compound concentrations: 100 nM and 1000 nM (sheet 'Samples'), n = 1
# MCM5 = conditions: read-out: apparent Kd, compound concentrations: 100 nM and 1000 nM (sheet 'Samples'), n = 1
# CDC42 = conditions: read-out: apparent Kd, n = 1
# RAB5C = conditions: read-out: apparent Kd, n = 1
# ADK = conditions: read-out: apparent Kd, compound concentrations: 100 nM and 1000 nM (sheet 'Samples'), n = 1
# PKM = conditions: read-out: apparent Kd, n = 1
# [3] = compound concentrations:100 nM and 1000 nM (sheet 'Samples')
# 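For EC50 in this document: competition pulldown with Kinobeads ε in cell lysates, inhibitor preincubated 45 min at 4 °C, bound kinases quantified by LC–MS/MS against DMSO control.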
# 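For Kd in this document: competition pulldown with Kinobeads ε in cell lysates, inhibitor preincubated 45 min at 4 °C, bound kinases quantified by LC–MS/MS against DMSO control.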
# 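For Kinobeads Data in this document: kinobeads ε competition pulldown from cell lysate, compound preincubated 45 min at 4 °C, bound kinases quantified by LC–MS/MS relative to DMSO control.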
compound,measurement,setting,value
O=C1N=C(NCCc2ccc(Cl)cc2)S/C1=C\c1ccc2ncccc2c1 [RO4498479-000],potency estimated from few doses,DAPK3,2110 nM
COc1cc(Nc2ncc3c(C)nc(-c4cc5ccccc5[nH]4)n3n2)cc(OC)c1OC [GW869516X],Kinobeads Data,AMPK-alpha1,no target
same,Kinobeads Data,NEK9,no target
same,Kinobeads Data,SRC,no target
Cn1ncc2c(N)ncnc21 [SKF-18267],potency estimated from few doses,DCK; CATDS: 4.5565133541076702E-3,987 nM
same,potency estimated from few doses,"LIMK2; compound concentrations: 100 nM and 1000 nM (sheet 'Samples'), CATDS: 3.7102033319592401E-3",1630 nM
same,potency estimated from few doses,MAP3K12; CATDS: 4.9126246890692504E-3,843 nM
CCn1c(-c2nonc2N)nc2c(C#CC(C)(C)O)nc(OCCNC)cc21.Cl [GSK949675A],EC50,PRKACG [1],303 nM
same,Kd,PRKACG [1]; read-out: apparent Kd,262 nM
COc1ccc(-c2cc3c(N)ncnc3o2)cc1 [GW642138X],potency estimated from few doses,NNT; CATDS: 0.135417913174183,1070 nM
O=C(O)C(F)(F)F.O=c1[nH]ccc2nc(N[C@@H]3CCNC3)nc(Nc3ccc4c(c3)S(=O)(=O)CC4)c12 [GSK2181306A],potency estimated from few doses,IARS; CATDS: 8.0761213761314007E-3,1860 nM
Cc1cccc(Nc2nc(N[C@H]3CCNC3)ncc2C(N)=O)c1.Cl [GSK2197149A],potency estimated from few doses,NME2;NME2P1; [3],1460 nM
CC(C)Oc1ccc2c(-c3ccnc(Nc4ccc(N5CCN(C)CC5)cc4)n3)cnn2n1 [GW696155X],potency estimated from few doses,LIMK2; [3],883 nM
Cc1ccccc1-n1ncc(C(=O)c2ccccc2)c1N [RO1151248-000],potency estimated from few doses,PRKACG [2]; CATDS: 2.9121921896178699E-2,613 nM
CCn1c(-c2cccnc2O)nc2cnccc21 [SB-736715],potency estimated from few doses,DCK; CATDS: 1.18043457558384E-2,2290 nM
same,potency estimated from few doses,"EIF2AK1; compound concentrations: 100 nM and 1000 nM (sheet 'Samples'), CATDS: 1.2624621535744099E-2",1920 nM
CCN(CC)Cc1ccc(Nc2nccc(-c3cnn4ncccc34)n2)cc1 [GW780056X],potency estimated from few doses,MTHFD1; CATDS: 2.2377842490129501E-2,921 nM
CS(=O)(=O)Nc1cccc(-c2ccc3c(NC(=O)C4CC4)n[nH]c3c2)c1 [SB-742864],potency estimated from few doses,GALK1; CATDS: 0.105390971488214,1820 nM
same,potency estimated from few doses,"NME2;NME2P1; compound concentrations: 100 nM and 1000 nM (sheet 'Samples'), CATDS: 0.103585369709675",1910 nM
COc1cc(Nc2nccc(-c3cnn4ncccc34)n2)cc(OC)c1 [GW801372X],potency estimated from few doses,MCM5; CATDS: 1.9115246172466901E-2,1390 nM
Cl.Cl.NC(CNC(=O)c1cc(Br)c(-c2ccnc3[nH]ccc23)s1)c1ccccc1.NC(CNC(=O)c1cc(Br)c(-c2ccnc3[nH]ccc23)s1)c1ccccc1 (stereo not drawn) [GSK1322949A],potency estimated from few doses,"CDC42; compound concentrations: 100 nM and 1000 nM (sheet 'Samples'), CATDS: 2.9749426965709602E-2",1240 nM
same,potency estimated from few doses,GALK1; CATDS: 2.6759379349231501E-2,1600 nM
same,potency estimated from few doses,MAP3K12; CATDS: 3.2066551551393298E-2,1040 nM
same,potency estimated from few doses,MCM5; CATDS: 2.5853375360702799E-2,1760 nM
same,potency estimated from few doses,MTHFD1; CATDS: 2.96394051410106E-2,1250 nM
same,potency estimated from few doses,"RAB5C; compound concentrations: 100 nM and 1000 nM (sheet 'Samples'), CATDS: 2.6344655895194399E-2",1670 nM
CC(C)Nc1cc(-c2ccc3c(N)n[nH]c3c2)nc(N)n1 [GSK2221681A],potency estimated from few doses,CDC42; [3],1530 nM
O=C1N=C(NCc2cccs2)O/C1=C\c1ccc2ncccc2c1 [RO4624208-000],potency estimated from few doses,ADK; CATDS: 4.98118638137824E-2,1390 nM
O=C1N=C(NCc2c(Cl)cccc2Cl)S/C1=C\c1ccc2ncccc2c1 [RO4600445-000],potency estimated from few doses,ADK; CATDS: 0.24369856841726101,1350 nM
CCn1c(-c2nonc2N)nc2c(C#CC(C)(C)O)nc(O[C@@H](CN)c3ccccc3)cc21.O=C(O)C(F)(F)F [GSK1007102B],potency estimated from few doses,EIF2AK1; [3],996 nM
COc1cc(Nc2nccc(N3CCC(NC(=O)c4cccc(NC(C)=O)c4)C3)n2)cc(OC)c1OC (stereo not drawn) [GSK1379754A],potency estimated from few doses,"PKM; compound concentrations: 100 nM and 1000 nM (sheet 'Samples'), CATDS: 8.1586836054847095E-2",1900 nM
Cl.Nc1nc(-c2ccc3c(c2)C(=Cc2cc(Br)c(O)c(Br)c2)C(=O)N3)cs1 [GW407323A],potency estimated from few doses,NNT; CATDS: 3.26521392467971E-2,987 nM
Cl.Cl.NCC(NCc1ccc(-c2ccnc3[nH]ccc23)s1)c1ccccc1.NCC(NCc1ccc(-c2ccnc3[nH]ccc23)s1)c1ccccc1 (stereo not drawn) [GSK1321565A],potency estimated from few doses,PKM; [3],2050 nM
Nc1nc(-c2ccc3c(N)n[nH]c3c2)cc(N2CCCC(NC(=O)c3ccccc3)C2)n1 (stereo not drawn) [GSK2286775B],potency estimated from few doses,RAB5C; [3],1520 nM
NS(=O)(=O)c1ccc(N/N=C2\C(=O)Nc3ccc4ncccc4c32)cc1 [GW305178X],potency estimated from few doses,PRKACG [2]; CATDS: 4.9106390332169098E-2,1030 nM
COc1ccc(Nc2nccc(NCCNC(=O)Nc3cc(C)ccc3C)n2)cc1 [GSK1379899A],potency estimated from few doses,IARS; CATDS: 4.14736343029877E-2,1920 nM
